Laboratory results taken from PubChem BioAssay (NCATS).
Records with an inconclusive call do not appear. Active and inactive are the calls of the source. Unless noted, calls come from the whole dose curve; as a rule, active = well fitted curve in the direction sought with a large enough effect; inconclusive = small, poorly fitted or top-dose-only effect, or another doubt; inactive = no such curve, though single readings can be large; an effect the other way counts as inactive or inconclusive.

Tests used:
[1] = target: Peroxisome proliferator-activated receptor gamma (Homo sapiens) (UniProt P37231); test: qHTS assay for small molecule agonists of peroxisome proliferator-activated receptor gamma signaling (AID 588536; active = well fitted curve in the direction sought with a large enough effect in the signal ratio, with a control signal flat, not every such curve was filed as active; the % refers to the signal ratio); conditions: HEK293 PPARg-UAS-bla, beta-lactamase ratio, 16 h, percent of rosiglitazone response, DMSO as zero; series mostly up to 76.7 µM
Peroxisome proliferator-activated receptor gamma (Homo sapiens), sequence (P37231 whole entry, looked up): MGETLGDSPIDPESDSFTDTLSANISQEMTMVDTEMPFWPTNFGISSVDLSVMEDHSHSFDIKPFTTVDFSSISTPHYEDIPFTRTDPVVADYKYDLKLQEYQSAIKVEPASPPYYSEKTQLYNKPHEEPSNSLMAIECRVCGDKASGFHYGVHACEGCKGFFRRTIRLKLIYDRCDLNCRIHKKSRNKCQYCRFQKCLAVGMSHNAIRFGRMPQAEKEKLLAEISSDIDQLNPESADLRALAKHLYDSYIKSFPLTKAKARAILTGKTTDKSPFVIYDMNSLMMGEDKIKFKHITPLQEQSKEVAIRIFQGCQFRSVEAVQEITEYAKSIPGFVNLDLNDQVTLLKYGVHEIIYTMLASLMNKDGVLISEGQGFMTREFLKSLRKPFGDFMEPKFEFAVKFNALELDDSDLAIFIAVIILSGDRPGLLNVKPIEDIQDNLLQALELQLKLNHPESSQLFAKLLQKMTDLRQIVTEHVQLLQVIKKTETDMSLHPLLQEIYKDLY
Procedure, shortened: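 Cells were plated and held 6–6.5 h at 37 C, then compounds were added as a titration series. After a further 16 h, CCF4 dye was loaded for 2 h at room temperature and emission at 460/530 nm recorded.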

[2] = AP1 Signaling Pathway (AID 357; active = well fitted curve in either direction with a large enough effect, not every such curve was filed as active;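 note: ME-180 reporter cells stimulated with EGF at its EC50 level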); conditions: ME-180 (cervical carcinoma) AP-1-bla reporter, EGF-induced, beta-lactamase ratio, 5 h; series mostly up to 38 µM
Procedure, shortened: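 In this screen, ME-180 cells in Opti-MEM with 0.5% dialyzed FBS received EC50 EGF and compound titrations for 5 h. AP-1 reporter beta-lactamase was detected via CCF4 ratio, giving AC50 for positive and negative modulators.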

[3] = target: 3',5'-cyclic-AMP phosphodiesterase 4B (Homo sapiens) (UniProt Q07343); test: qHTS Assay for Inhibitors of PDE-IV (AID 607; active = well fitted activation curve with a large enough effect in the main read-out, with a control signal flat, not every such curve was filed as active); conditions: HEK293 ACTOne CNG channel cells, membrane potential fluorescence; series mostly up to 22.9 µM
3',5'-cyclic-AMP phosphodiesterase 4B (Homo sapiens), sequence (Q07343 whole entry, looked up): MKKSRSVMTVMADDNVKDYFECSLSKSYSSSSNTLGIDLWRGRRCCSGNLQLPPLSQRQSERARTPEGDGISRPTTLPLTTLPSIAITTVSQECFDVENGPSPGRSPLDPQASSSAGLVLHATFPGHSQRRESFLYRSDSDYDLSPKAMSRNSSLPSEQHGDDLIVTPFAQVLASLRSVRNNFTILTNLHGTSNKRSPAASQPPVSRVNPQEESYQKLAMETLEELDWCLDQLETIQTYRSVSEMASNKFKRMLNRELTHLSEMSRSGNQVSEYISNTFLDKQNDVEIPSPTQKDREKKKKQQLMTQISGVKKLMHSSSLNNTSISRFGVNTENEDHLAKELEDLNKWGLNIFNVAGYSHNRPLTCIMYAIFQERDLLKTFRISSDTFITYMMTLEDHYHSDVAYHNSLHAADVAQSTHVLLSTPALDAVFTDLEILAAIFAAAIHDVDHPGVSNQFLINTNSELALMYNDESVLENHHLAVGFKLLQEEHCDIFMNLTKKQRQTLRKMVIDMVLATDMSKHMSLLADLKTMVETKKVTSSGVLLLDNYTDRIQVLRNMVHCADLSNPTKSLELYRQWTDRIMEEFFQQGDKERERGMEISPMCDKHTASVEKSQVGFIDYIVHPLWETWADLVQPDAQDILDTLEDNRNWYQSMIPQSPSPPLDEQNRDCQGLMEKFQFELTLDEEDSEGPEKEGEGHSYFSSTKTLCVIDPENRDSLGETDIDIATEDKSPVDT
Procedure, shortened: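 HEK293 ACTOne cells with CNG channel (1000/well), endogenous PDE4; membrane potential dye, compounds up to 22.9 uM final. Fluorescence Ex 535/Em 590; RO 20-1724 (100 uM final) as reference.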

[4] = qHTS Assay for Identification of Small Molecule Agonists for Thrombopoietin (TPO) Signaling Pathway (AID 917); conditions: TPO signaling pathway reporter cells, agonist qHTS; series mostly up to 38.5 µM
Procedure, shortened: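 Ba/F3 (mouse) + hTPO receptor + GpIIb-promoter luciferase; IL-3 withdrawn overnight; compound + 26 pM TPO (EC50), 24 hrs, 37 C, 5% CO2; Steadylite luminescence, 10 min RT.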

[5] = target: Pyruvate kinase (Leishmania mexicana) (UniProt Q27686); test: qHTS Validation Assay for Inhibitors of Leishmania Mexicana Pyruvate Kinase (AID 945); conditions: purified L. mexicana pyruvate kinase, enzyme activity, E451W mutant enzyme; series mostly up to 57.5 µM
Pyruvate kinase (Leishmania mexicana), sequence (Q27686 2-499 E452W): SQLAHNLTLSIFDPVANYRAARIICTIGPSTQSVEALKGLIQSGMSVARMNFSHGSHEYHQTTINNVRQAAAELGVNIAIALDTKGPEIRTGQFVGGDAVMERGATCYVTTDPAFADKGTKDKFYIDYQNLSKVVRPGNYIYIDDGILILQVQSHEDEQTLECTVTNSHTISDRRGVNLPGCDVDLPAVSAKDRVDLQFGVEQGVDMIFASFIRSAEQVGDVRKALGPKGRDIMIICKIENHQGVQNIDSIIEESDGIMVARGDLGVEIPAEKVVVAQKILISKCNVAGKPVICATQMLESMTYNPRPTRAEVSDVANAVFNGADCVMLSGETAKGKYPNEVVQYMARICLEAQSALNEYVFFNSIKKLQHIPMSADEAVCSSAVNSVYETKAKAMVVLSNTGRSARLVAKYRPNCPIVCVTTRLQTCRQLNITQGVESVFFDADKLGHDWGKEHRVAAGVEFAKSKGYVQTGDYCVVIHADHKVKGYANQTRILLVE
Procedure, shortened: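 Purified LmPYK (E451W mutant, 0.2 nM) was incubated 1 h at room temperature with 0.5 mM PEP and 0.1 mM ADP in 50 mM imidazole pH 7.2, 50 mM KCl, 7 mM MgCl2; ATP formed was read by PKLight luminescence, normalized to DMSO wells.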

[6] = target: Pyruvate kinase PKM (Homo sapiens) (UniProt P14618); test: qHTS Assay for Activators of Human Muscle Pyruvate Kinase (AID 954; active = well fitted curve in the direction sought with a large enough effect, not every such curve was filed as active); conditions: purified human muscle pyruvate kinase, luciferase-coupled luminescence, 1 h; series mostly up to 57.5 µM
Pyruvate kinase PKM (Homo sapiens), sequence (P14618 whole entry, looked up): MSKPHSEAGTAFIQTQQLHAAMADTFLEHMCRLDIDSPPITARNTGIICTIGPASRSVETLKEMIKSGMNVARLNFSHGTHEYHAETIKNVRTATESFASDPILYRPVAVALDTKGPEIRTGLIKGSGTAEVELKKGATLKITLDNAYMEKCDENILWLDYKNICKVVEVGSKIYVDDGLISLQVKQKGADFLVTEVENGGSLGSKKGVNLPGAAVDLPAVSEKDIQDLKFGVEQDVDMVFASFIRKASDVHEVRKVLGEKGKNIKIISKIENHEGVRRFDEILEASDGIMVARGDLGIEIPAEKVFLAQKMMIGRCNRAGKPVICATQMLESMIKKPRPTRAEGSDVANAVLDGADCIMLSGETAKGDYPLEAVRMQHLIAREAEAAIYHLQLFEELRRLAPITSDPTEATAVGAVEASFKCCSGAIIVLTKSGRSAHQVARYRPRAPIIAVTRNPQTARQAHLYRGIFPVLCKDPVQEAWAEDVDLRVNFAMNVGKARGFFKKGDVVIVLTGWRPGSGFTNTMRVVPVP
Procedure, shortened: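 Compound pinned into substrate mix (0.5 mM PEP, 0.1 mM ADP), then 0.1 nM PKM2 added; 1 h, RT. Stop/detection luciferase reagent added, luminescence read. Normalized to no-inhibition and no-enzyme or reference-inhibitor controls.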

[7] = target: Alpha-galactosidase (Coffea arabica) (UniProt Q42656); test: Counterscreen for Glucocerebrosidase Inhibitors: qHTS Assay for Coffee Bean alpha-Galactosidase at pH 4.5 (AID 957); conditions: purified coffee bean alpha-galactosidase, fluorogenic substrate; series mostly up to 76.9 µM
Alpha-galactosidase (Coffea arabica), sequence (Q42656 whole entry, looked up): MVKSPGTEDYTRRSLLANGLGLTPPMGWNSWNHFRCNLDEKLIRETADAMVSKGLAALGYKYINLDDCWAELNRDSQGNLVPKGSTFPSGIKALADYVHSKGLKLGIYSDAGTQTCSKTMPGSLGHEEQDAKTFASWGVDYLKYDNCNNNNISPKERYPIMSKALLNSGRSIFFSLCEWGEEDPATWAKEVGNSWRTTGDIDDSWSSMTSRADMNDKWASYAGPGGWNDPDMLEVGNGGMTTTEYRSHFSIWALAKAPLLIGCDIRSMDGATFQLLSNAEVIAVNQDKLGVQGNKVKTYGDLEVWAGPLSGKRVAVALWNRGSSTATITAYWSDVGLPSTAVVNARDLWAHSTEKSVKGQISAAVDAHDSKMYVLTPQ
Procedure, shortened: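 Fluorogenic read-out: 4-methylumbelliferone at Ex 365/Em 440 nm after NaOH/glycine stop (pH 10). Enzyme 2 nM, 4-MU-alpha-galactoside 80 uM, citrate buffer pH 4.5, 20 min RT; normalized to no-enzyme and enzyme controls.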

[8] = target: Alpha-galactosidase A (Homo sapiens) (UniProt P06280); test: Counterscreen for Glucocerebrosidase Inhibitors: qHTS Assay for Human alpha-Galactosidase at pH 4.5 (AID 992); conditions: purified enzyme, fluorogenic substrate; series mostly up to 76.9 µM
Alpha-galactosidase A (Homo sapiens), sequence (P06280 whole entry, looked up): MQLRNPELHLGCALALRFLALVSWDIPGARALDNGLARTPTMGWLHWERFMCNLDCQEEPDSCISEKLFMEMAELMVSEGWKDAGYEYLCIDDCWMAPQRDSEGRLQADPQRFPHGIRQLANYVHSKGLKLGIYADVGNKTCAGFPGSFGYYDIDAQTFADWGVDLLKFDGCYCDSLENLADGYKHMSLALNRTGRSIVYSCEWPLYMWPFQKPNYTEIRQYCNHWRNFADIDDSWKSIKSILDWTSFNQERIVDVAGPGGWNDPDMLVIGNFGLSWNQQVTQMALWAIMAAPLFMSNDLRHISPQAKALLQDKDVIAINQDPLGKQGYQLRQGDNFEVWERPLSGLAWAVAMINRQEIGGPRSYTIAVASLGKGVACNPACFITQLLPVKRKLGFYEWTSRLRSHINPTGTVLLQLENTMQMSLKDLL
Procedure, shortened: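 Steps: enzyme (2 nM final), then compound across 0.7 nM to 77 uM, then 80 uM fluorogenic galactopyranoside substrate; incubate 20 min at room temperature; quench at pH 10; measure fluorescence at 365/440 nm.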

[9] = target: alpha-glucosidase (Oryza sativa, rice) (UniProt Q653V4); test: Counterscreen for Glucocerebrosidase Inhibitors: qHTS Assay for Rice alpha-Glucosidase at pH 5.0 (AID 997); conditions: rice alpha-glucosidase enzyme activity; series mostly up to 76.9 µM
Procedure, shortened: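 Endpoint fluorogenic assay at pH 5.0: compounds (0.7 nM to 77 uM) titrated against 4 nM rice enzyme and 400 uM 4-MU-alpha-glucoside for 20 min at room temperature; NaOH/glycine stop, read ex 365/em 440 nm, Hill-fitted AC50.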

[10] = target: Alpha-galactosidase (Coffea arabica) (UniProt Q42656); test: Counterscreen for Glucocerebrosidase Inhibitors: qHTS Assay for Coffee Bean alpha-Galactosidase at pH 5.9 (AID 998); conditions: coffee bean alpha-galactosidase enzyme assay; series mostly up to 76.9 µM
Procedure, shortened: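 Fluorogenic 4-MU substrate hydrolysis, 80 uM substrate and 2 nM coffee bean alpha-galactosidase, pH 5.9 citrate buffer, 20 min at room temperature, then NaOH/glycine stop. Titration 0.7 nM–77 uM, normalized to no-enzyme and enzyme controls, AC50 via Hill equation.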

AS120 = test: qHTS profiling for inhibitors of Plasmodium falciparum proliferation (AID 504749); note: nearly all actives have a fitted effect of over 60% in size; conditions: P. falciparum in erythrocytes, SYBR Green DNA, 72 h; series mostly up to 28.7 µM
Procedure, shortened: (§1)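 In a 72 h erythrocytic culture (37 C, humidified, 5% CO2) at 2.5% hematocrit and 0.3% starting parasitemia, compounds were tested; SYBR Green I in detergent lysis buffer stained parasite DNA overnight.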

ATS189 = test: as above; conditions: P. falciparum in erythrocytes, SYBR Green DNA, 72 h; series mostly up to 28.7 µM
Procedure, shortened: as §1

CP191 = test: as above; conditions: P. falciparum in erythrocytes, SYBR Green DNA, 72 h; series mostly up to 28.7 µM
Procedure, shortened: as §1

CP192 = test: as above; conditions: P. falciparum in erythrocytes, SYBR Green DNA, 72 h; series mostly up to 28.7 µM
Procedure, shortened: as §1

CP194 = test: as above; conditions: P. falciparum in erythrocytes, SYBR Green DNA, 72 h; series mostly up to 28.7 µM
Procedure, shortened: as §1

CP201 = test: as above; conditions: P. falciparum in erythrocytes, SYBR Green DNA, 72 h; series mostly up to 28.7 µM
Procedure, shortened: as §1

CP203 = test: as above; conditions: P. falciparum in erythrocytes, SYBR Green DNA, 72 h; series mostly up to 28.7 µM
Procedure, shortened: as §1

CP291 = test: as above; conditions: P. falciparum in erythrocytes, SYBR Green DNA, 72 h; series mostly up to 28.7 µM
Procedure, shortened: as §1

P94_40 = test: as above; conditions: P. falciparum in erythrocytes, SYBR Green DNA, 72 h; series mostly up to 28.7 µM
Procedure, shortened: as §1

TAB113 = test: as above; conditions: P. falciparum in erythrocytes, SYBR Green DNA, 72 h; series mostly up to 28.7 µM
Procedure, shortened: as §1

Measured: Potency

COC(=O)c1ccccc1C(=O)OC
inactive: [1]

CN1CC[C@@]23CCCC[C@@H]2[C@@H]1Cc1ccc(O)cc13
inactive: [2] | [3] | [4] | [5] | [6] | [7] | [8] | [9] | [10]

C[N+](C)(C)CC(=O)[O-]
inactive: AS120 | ATS189 | CP191 | CP192 | CP194 | CP201 | CP203 | CP291 | P94_40 | TAB113
